In PubChem BioAssay (NCATS):
Inconclusive results are not listed. Activity calls are given as the source filed them. The call rests on the fitted dose curve; in most records, active means well fitted cell-killing curve with a large enough effect; inconclusive means small, poorly fitted or top-dose-only effect, or effect the other way; inactive means no such curve, though single readings can be large or run the other way.

Assay: Quantitative High-Throughput drug screen in 47 multiple myeloma cell lines against the NCATS MIPE library collection: KMM1_JCRB cell viability assay (AID 1918960); further: nearly all actives have a fitted effect of over 30% in size;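 on viability (% of DMSO): 100% = DMSO-treated cells and 0% = medium-only wells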
Details: KMM1 myeloma viability, CellTiter-Glo ATP luminescence, 48 h; series mostly up to 45.8 µM; viability (% of DMSO): at the top concentration
Summary of the method: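 Here, 48 h treatment with MIPE 4.0 agents at 37 °C preceded an ATP luminescence read. Plating density was 500 cells per well.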
Potency means the concentration at half of the fitted maximal effect.

SMILES	viability (% of DMSO)	Potency
CC(C)(CO)[C@@H](O)C(=O)NCCC(=O)O	101% (inactive)	
CC1(C)[C@H]2CC[C@]3(C)[C@@H](C(=O)C=C4[C@@H]5C[C@@](C)(C(=O)O)CC[C@]5(C)CC[C@]43C)[C@@]2(C)CC[C@@H]1O	94.2% (inactive)	
COc1nccc(-c2c(-c3ccc(F)cc3)ncn2C2CCNCC2)n1	108% (inactive)	
COc1cc(CNC(=O)CCCCC=CC(C)C)ccc1O	73.7% (inactive)	
CN1[C@H]2CC[C@H]1CC(OC(=O)c1c[nH]c3ccccc13)C2 (stereo partly specified)	104% (inactive)	
CN(C)CC[C@H](CSc1ccccc1)Nc1ccc(S(=O)(=O)NC(=O)c2ccc(N3CCN(Cc4ccccc4-c4ccc(Cl)cc4)CC3)cc2)cc1[N+](=O)[O-]		4.69 µM (active)
CC[C@H](CC#N)OC(=O)N[C@@H](C)c1cccc(NC(=O)Nc2ccc(-c3cnco3)c(OC)c2)c1		0.418 µM (active)
COc1cc(C=CC(=O)O)ccc1O	92.6% (inactive)	
COC(=O)Nc1ccc(-c2nc(N3CCOCC3)c3cnn(C4CCN(C(=O)OC)CC4)c3n2)cc1		0.469 µM (active)
N#Cc1ccc(Oc2ccc3c(c2)COB3O)cc1		16.6 µM (active)
NC1(C(=O)N[C@@H](CCO)c2ccc(Cl)cc2)CCN(c2ncnc3[nH]ccc23)CC1		0.118 µM (active)
Cc1cn([C@@H]2C[C@@H](O)[C@H](CO)O2)c(=O)[nH]c1=O	87.1% (inactive)	
CC(=O)NCCC(=O)N[C@@H](CCC(N)=O)C(=O)N[C@@H](CO)C(=O)N[C@@H](CCC(N)=O)C(=O)N[C@@H](CCC(N)=O)C(=O)N[C@H](C(=O)N[C@@H](Cc1ccccc1)C(=O)N[C@]1(C)CCCCCCC=CCCC[C@@](C)(C(=O)N[C@@H](CCC(N)=O)C(=O)N[C@@H](CC(N)=O)C(N)=O)NC(=O)[C@H](CC(C)C)NC(=O)[C@H](CC(C)C)NC(=O)[C@@H](CCCNC(=N)N)NC(=O)[C@H](Cc2c[nH]c3ccccc23)NC(=O)[C@H](CC(C)C)NC(=O)[C@H](CC(N)=O)NC1=O)[C@H](C)O	104% (inactive)	
CS(=O)(=O)c1ccc(C2=C(c3ccccc3)C(=O)OC2)cc1	93.8% (inactive)	
CCC(c1ccc(O)cc1)C(CC)c1ccc(O)cc1 (stereo unspecified)	113% (inactive)	
CN(C)CCOc1ccc(C(=C(CCCl)c2ccccc2)c2ccccc2)cc1	77.7% (inactive)	
CN[C@@H]1[C@@H](O)[C@@H](O[C@@H]2[C@@H](O)[C@H](O[C@H]3O[C@H](CN)[C@@H](O)[C@H](O)[C@@H]3O)[C@@H](N)C[C@@H]2NC(=O)[C@@H](O)CN)OC[C@]1(C)O	107% (inactive)	
CN1CC(=O)N2C(Cc3c([nH]c4ccccc34)[C@H]2c2ccc3c(c2)OCO3)C1=O (stereo partly specified)	93% (inactive)	
CC(C)Oc1cc(Nc2nc(N[C@@H](C)c3ccc(F)cn3)ncc2Cl)[nH]n1		16.6 µM (active)
CC(C)(O)CC(=O)NCCn1ccc2ncnc(Nc3ccc(Oc4cccc(C(F)(F)F)c4)c(Cl)c3)c21		5.26 µM (active)
CN1c2ccccc2C(=O)N2CCc3c([nH]c4ccccc34)C21 (stereo unspecified)	108% (inactive)	
